# Source: PubChem BioAssay AID504527 (The Scripps Research Institute Molecular Screening Center, 2011)
# Calls of active or inactive are those of the source.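 Rule for the calls: active = two or more serine hydrolases at least half inhibited, plus every target band half blocked in a general-probe test; inactive = under two enzymes half blocked, or any target band not.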
# Test: broad serine hydrolase inhibition in proteome, late-stage follow-up, selectivity assay for PAFAH2 inhibitor project, fluorescence, gel-based ABPP, powder samples (AID 504527)
# Details: BW5147 murine T-cell proteome, FP-Rh fluorescence, competitor test compound, probe FP-Rh, at 20 µM, stronger effect = higher value
row,SMILES,number of serine hydrolases inhibited >=50%
1,C#CCOCCOCCOCCN(Cc1ccccc1)C(=O)n1ccnc1,0 (inactive)
2,C#CCOCCOCCOCCN(Cc1ccccc1)C(=O)n1ncc(-c2ccccc2)n1,8 (active)
3,C#CCOCCOCCOCCN(Cc1ccccc1)C(=O)n1nc2cccnc2n1,7 (active)
4,C#CCOCCOCCOCCN(Cc1ccccc1)C(=O)Oc1ccc([N+](=O)[O-])cc1,1 (inactive)
5,C#CCOCCOCCOCCN(Cc1ccccc1)C(=O)n1nccn1,5 (active)
